The values that follow come from PubChem BioAssay (NCATS).

The structures appear in SMILES notation. Values joined by “and” are separate entries in the source; they are usually repeats but may differ in a detail not shown here. Equal entries are not always repeated. Results filed as inconclusive are left out. Active and inactive are the calls of the source. Unless noted, calls follow the shape of the dose curve; as a rule, active = well fitted curve in the direction sought with a large enough effect; inconclusive = small, poorly fitted or top-dose-only effect, or another doubt; inactive = no such curve, though single readings can be large; an effect the other way counts as inactive or inconclusive.

Test [1] is described as follows: qHTS assay for small molecule agonists of retinoid X receptor alpha signaling (AID 588544; calls by dose curve;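 as to activation: 0% = DMSO basal wells and 100% = reference agonist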). The settings on record: HEK293T RXRa-UAS-bla, beta-lactamase reporter, 18 h; 530 nm emission. For orientation: Quantitative high-throughput screening tests each substance at several concentrations.
The target in test [2] is Retinoic acid receptor RXR-alpha (Homo sapiens) (UniProt P19793). The description is as above. The settings on record: HEK293T RXRa-UAS-bla, beta-lactamase reporter, 18 h; series mostly up to 76.7 µM.
Chain of Retinoic acid receptor RXR-alpha (Homo sapiens) (P19793 whole entry, looked up): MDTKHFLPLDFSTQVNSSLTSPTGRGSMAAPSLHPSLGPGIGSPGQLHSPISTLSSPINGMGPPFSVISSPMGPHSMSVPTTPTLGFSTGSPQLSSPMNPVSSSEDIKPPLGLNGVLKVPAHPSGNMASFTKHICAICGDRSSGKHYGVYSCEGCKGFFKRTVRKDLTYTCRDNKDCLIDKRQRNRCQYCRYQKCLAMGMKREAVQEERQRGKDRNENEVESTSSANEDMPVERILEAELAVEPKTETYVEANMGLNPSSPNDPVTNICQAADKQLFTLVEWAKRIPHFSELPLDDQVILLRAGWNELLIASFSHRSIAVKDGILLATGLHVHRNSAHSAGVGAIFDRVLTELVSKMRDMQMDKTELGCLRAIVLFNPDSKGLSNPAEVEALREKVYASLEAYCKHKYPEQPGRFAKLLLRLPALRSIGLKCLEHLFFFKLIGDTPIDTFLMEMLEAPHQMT
In test [3] the target is Thyroid hormone receptor beta (Homo sapiens) (UniProt P10828). Briefly: qHTS assay for small molecule agonists of thyroid hormone receptor beta signaling (AID 588545; calls by dose curve;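 also: 0% = DMSO only and 100% = 10 nM T3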). To be noted: TR-UAS-bla GripTite HEK 293, beta-lactamase ratio, agonist mode, 18 h, percent of T3 response, DMSO as zero; series mostly up to 76.7 µM. The essentials:
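Stimulation of a TR-driven beta-lactamase reporter was quantified in GripTite HEK 293 cells. Compound series ran for 18 hrs; curves were normalized to T3 and DMSO controls and fitted to yield EC50.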

Test [4] can be described thus: qHTS assay for small molecule antagonists of retinoid X receptor alpha signaling (AID 588546; active = well fitted inhibition curve with a large enough effect in the signal ratio, with a control signal flat, not every such curve was filed as active; the % refers to the signal ratio;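 also: cells stimulated with 9-cis-retinoic acid as agonist; % is scaled to controls: 0 for no effect and ±100 for the full control effect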). The settings on record: HEK293T RXRa-UAS-bla, beta-lactamase ratio, antagonist mode; measured here: W530 green channel, cytotoxicity proxy. A digest of the protocol:
(§1)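 Beta-lactamase reporter inhibition, read as CCF4 fluorescence ratio (ex 405, em 460/530 nm) after 2 h at RT. HEK293T UAS-bla cells, 2500/well, were stimulated with 9-cis-RA at 500 or 100 nM final alongside test compound for 18 h at 37 C.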

The target of test [5] is Retinoic acid receptor RXR-alpha (Homo sapiens) (UniProt P19793). The description is as above. To be noted: HEK293T RXRa-UAS-bla, beta-lactamase ratio, antagonist mode. The essentials: as §1
In test [6] the target is Thyroid hormone receptor beta (Homo sapiens) (UniProt P10828). Briefly: qHTS assay for small molecule antagonists of thyroid hormone receptor beta signaling (AID 588547; active = well fitted inhibition curve with a large enough effect in the signal ratio, with a control signal flat, not every such curve was filed as active; the % refers to the signal ratio;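 also: cells stimulated with 0.4 nM T3 agonist during compound exposure; % is scaled to controls: 0 for no effect and ±100 for the full control effect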). The settings on record: TR-UAS-bla HEK293, beta-lactamase ratio, antagonist mode, 18 h. The essentials: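 TR-UAS-bla GripTite HEK293 cells in 2% charcoal/dextran FBS medium were preincubated 4 h at 37 C, given compound (0.59 nM to 92 uM) plus 0.4 nM T3 (final) for 18 h, then CCF4 for 2 h at RT; Hill fit gave IC50.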
Chain of Thyroid hormone receptor beta (Homo sapiens) (P10828 whole entry, looked up): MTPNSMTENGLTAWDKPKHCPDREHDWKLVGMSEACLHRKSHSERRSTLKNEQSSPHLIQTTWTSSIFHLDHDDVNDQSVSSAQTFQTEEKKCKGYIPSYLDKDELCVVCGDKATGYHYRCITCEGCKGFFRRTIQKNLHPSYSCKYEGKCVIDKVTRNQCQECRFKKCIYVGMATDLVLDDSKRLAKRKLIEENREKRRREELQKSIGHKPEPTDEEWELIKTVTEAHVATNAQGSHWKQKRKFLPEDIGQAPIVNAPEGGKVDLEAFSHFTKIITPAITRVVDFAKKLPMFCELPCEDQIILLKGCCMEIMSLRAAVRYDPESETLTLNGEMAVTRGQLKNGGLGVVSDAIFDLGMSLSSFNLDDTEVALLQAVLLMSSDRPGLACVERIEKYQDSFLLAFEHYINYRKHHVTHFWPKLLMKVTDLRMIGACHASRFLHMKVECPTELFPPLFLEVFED

Test [7] addresses Voltage-gated inwardly rectifying potassium channel KCNH2 (Homo sapiens) (UniProt Q12809). Briefly: qHTS Assay for Small Molecule Inhibitors of the Human hERG Channel Activity (AID 588834).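 Also: top concentration of the series differs between compounds; % is scaled to controls: 0 for no effect and ±100 for the full control effect; lower thallium flux fluorescence means stronger hERG block; nearly all actives have a fitted effect of over 50% in size.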 The settings on record: U2OS BacMam hERG, FluxOR thallium flux fluorescence; series mostly up to 92.2 µM. A digest of the protocol: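 U2OS cells transduced with hERG via BacMam (MOI ~100), plated 2000/well, loaded with FluxOR thallium dye, compound ~10 min, then stimulation buffer; fluorescence decrease read kinetically; AC50 from Hill fits.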

Test [8] can be described thus: qHTS assay for small molecule agonists of the antioxidant response element (ARE) signaling pathway (AID 651741; active = well fitted activation curve with a large enough effect in the signal ratio; the % refers to the signal ratio; also: potency is read from the fitted curve at half-maximal effect; as to activation: % of control where 0% means no effect). The settings on record: HepG2 ARE-bla reporter, beta-lactamase FRET ratio, 16 h; series mostly up to 96 µM. A digest of the protocol: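 Compounds in DMSO are pinned onto HepG2 ARE-bla cells (2,000/well) that were preincubated 5 h; plates stay 16 h at 37 C, then beta-lactamase activity is detected with LiveBLAzer B/G substrate by fluorescence.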

The nature of test [9]: qHTS assay for small molecule activators of the p53 signaling pathway (AID 651743; active = well fitted activation curve with a large enough effect in the signal ratio, not every such curve was filed as active; the % refers to the signal ratio; also: % of control where 0% means no effect). To be noted: HCT-116 p53RE-bla, beta-lactamase FRET ratio, 16 h; stronger effect = higher value. A digest of the protocol:
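Cell-based beta-lactamase reporter (p53 response elements, HCT-116 background). After a 5-hour preincubation, cells received compound for 16 hours at 37 C; substrate development ran 2 hours at room temperature.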

Test [10] in a line: qHTS assay for small molecule activators of the nuclear factor-kappa B (NF-kB) signaling pathway (AID 651749; active = well fitted activation curve with a large enough effect in the signal ratio; the % refers to the signal ratio; also: % of control where 0% means no effect). To be noted: NF-kB-bla ME-180 cells, beta-lactamase FRET ratio, 16 h; stronger effect = higher value. The essentials:
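Screening used 2,000 ME-180 reporter cells per well exposed to pinned compound (23 nL) or DMSO; after 16 hr at 37C, beta-lactamase expression under NF-kB control was assessed through FRET.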

Test [11] is described as follows: qHTS assay for small molecule disruptors of the mitochondrial membrane potential - 1 hr assay (AID 651754; calls by dose curve; also: % is scaled to controls: 0 for no effect and ±100 for the full control effect; nearly all actives have a fitted effect of over 35% in size). To be noted: series mostly up to 92.2 µM. A digest of the protocol:
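HepG2, 2,000 cells/well, overnight attachment; cpd or DMSO 1 hr, 37C/5% CO2; Mito-MPS dye 30 min, 37C; fluorescence monomer (490/535) and aggregate (540/590).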

A short description of test [12]: qHTS assay for small molecule disruptors of the mitochondrial membrane potential - 5 hr assay (AID 651755; calls by dose curve; also: % is scaled to controls: 0 for no effect and ±100 for the full control effect; nearly all actives have a fitted effect of over 40% in size). To be noted: JC-1-type ratio dye; series mostly up to 92.2 µM. The essentials: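 HepG2 cells, attached overnight at 37C, were exposed to compound or DMSO for 5 hr at 37C, 5% CO2. Mito-MPS dye was then added for 30 min, and fluorescence read at 490/535 nm (monomers) and 540/590 nm (aggregates).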

In test [13] the target is Tumor necrosis factor (Homo sapiens) (UniProt P01375). Briefly: qHTS assay to identify small molecules that stimulate Tumor Necrosis Factor-alpha (TNF-alpha) secretion (AID 651757; active = well fitted curve in the direction sought with a large enough effect in the signal ratio; the % refers to the signal ratio; also: 0% is about no effect). The settings on record: Human cells, HTRF 665/615 ratio; series mostly up to 92.2 µM. The essentials:
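Read-out is HTRF, a TR-FRET sandwich of cryptate- and XL665-labeled anti-TNF-alpha antibodies detecting cytokine secreted by THP-1 cells. Cells had been incubated with test compounds at 37 C for 17 hrs beforehand.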

Test [14] can be described thus: qHTS assay for environmental chemicals that activate the Aryl hydrocarbon Receptor (AhR) signaling pathway (AID 651777). Also: % of control where 0% means no effect; nearly all actives have a fitted effect of over 15% in size. The settings on record: 1A2-DRE human hepatoma cells, luciferase, 24 h; activation: stronger effect = higher value. A digest of the protocol: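 Human hepatoma 1A2-DRE cells stably carrying a DRE/CYP1A2 promoter–luciferase reporter, 1,200 cells/well, exposed to compound 24 hr at 37 C. Luciferase read by One-Glo luminescence after 30 min at room temperature; increased signal marks AhR activation.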

Test [15] deals with Peroxisome proliferator-activated receptor alpha (Homo sapiens) (UniProt Q07869). The test is described as follows: qHTS assay for small molecule agonists of the peroxisome proliferator-activated receptor alpha (PPARalpha) signaling pathway (AID 651778). Also: % of control where 0% means no effect. To be noted: PathHunter PPARalpha complementation, chemiluminescence, 6 h; stronger effect = higher value. A digest of the protocol: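 Cells plated at 2,000/well and held overnight at 37 C, 5% CO2, then compound added by pin tool for 6 hr; after PathHunter detection reagent and 60 min at room temperature, chemiluminescence from enzyme complementation was read.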
Chain of Peroxisome proliferator-activated receptor alpha (Homo sapiens) (Q07869 whole entry, looked up): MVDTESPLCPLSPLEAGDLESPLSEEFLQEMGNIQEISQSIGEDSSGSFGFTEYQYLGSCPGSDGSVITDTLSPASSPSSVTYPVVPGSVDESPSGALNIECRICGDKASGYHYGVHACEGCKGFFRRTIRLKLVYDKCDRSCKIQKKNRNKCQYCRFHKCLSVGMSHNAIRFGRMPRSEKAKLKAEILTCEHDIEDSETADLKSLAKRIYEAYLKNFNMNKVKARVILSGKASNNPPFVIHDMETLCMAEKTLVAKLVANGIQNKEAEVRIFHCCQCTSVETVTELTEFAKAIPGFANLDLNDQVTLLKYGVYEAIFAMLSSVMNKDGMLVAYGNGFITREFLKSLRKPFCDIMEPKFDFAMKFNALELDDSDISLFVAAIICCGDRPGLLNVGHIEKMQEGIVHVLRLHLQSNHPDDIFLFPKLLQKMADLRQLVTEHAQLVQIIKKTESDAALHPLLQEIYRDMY

Test [16] in a line: qHTS assay for small molecule agonists of the antioxidant response element (ARE) signaling pathway measured by Nrf2-dependant transcriptional activity (AID 720636; active = well fitted curve in the direction sought with a large enough effect in the repeat runs; an effect the other way counts as inactive or inconclusive; also: % of control where 0% means no effect). The settings on record: ARE-luc HepG2, Nrf2 luciferase reporter, 16 h; series mostly up to 92.4 µM. A digest of the protocol: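 ARE-luc HepG2 cells carrying an Nrf2-responsive luciferase reporter, in medium with 1% dialyzed FBS, exposed to compound for 16 hr at 37 C, 5% CO2. Luminescence read 30 min after ONE-Glo addition.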

Test [17] in a line: qHTS assay for small molecule agonists of the antioxidant response element (ARE) signaling pathway measured by Nrf2-dependant transcriptional activity - cell viability counter screen (AID 720653; active = well fitted curve in the direction sought with a large enough effect in the repeat runs; an effect the other way counts as inactive or inconclusive; also: % is scaled to controls: 0 for no effect and ±100 for the full control effect). To be noted: ARE-bla HepG2 viability, CellTiter-Glo ATP luminescence, 16 h; stronger effect = lower value. The essentials:
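ARE-bla HepG2 cells (2,000/well) rested 5 hrs at 37C/5% CO2, then exposed to compounds in DMSO for 16 hrs. Viability was read in the same wells as intracellular ATP by luminescence, 30 min at room temperature after reagent addition.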

Test [18] is described as follows: qHTS assay to identify small molecules that stimulate interleukin-8 (IL-8) secretion (AID 651758; active = well fitted activation curve with a large enough effect in the signal ratio; the % refers to the signal ratio; also: 0% is about no effect). To be noted: HTRF ratio (665/615); series mostly up to 92.2 µM. The essentials: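 THP-1, 2000 cells/well; cpd 16 h, 37 C; add cryptate + XL665 anti-IL-8 Abs; RT 1-3 h; TR-FRET read.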
Test [19] has as its target Nuclear receptor ROR-gamma (Homo sapiens) (UniProt P51449). The test is described as follows: qHTS assay for small molecule antagonists of the retinoid-related orphan receptor gamma (ROR-gamma) signaling pathway (AID 651802).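 Also: luciferase reporter luminescence driven by ROR response element; % is scaled to controls: 0 for no effect and ±100 for the full control effect; nearly all actives have a fitted effect of over 60% in size.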 To be noted: ROR-gamma antagonist cell reporter assay; series mostly up to 92.2 µM. The essentials:
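CHO, TET-inducible ROR + RORE-LUC reporter, 1536-well qHTS. Compound pinned, doxycycline added, 16hr 37C/5% CO2. ONE-Glo, 30 min RT, luminescence; signal drop scored as antagonism.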

The nature of test [20]: qHTS assay for small molecule antagonists of the retinoid-related orphan receptor gamma (ROR-gamma) signaling pathway - cell viability counter screen (AID 720652; active = well fitted curve in the direction sought with a large enough effect in the repeat runs; an effect the other way counts as inactive or inconclusive;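 also: compound exposure lasted 16 hr before ATP read; % is scaled to controls: 0 for no effect and ±100 for the full control effect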). To be noted: RORgamma reporter cell line viability counter screen; series mostly up to 92.2 µM. A digest of the protocol:
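Luminescence from CellTiter-Glo after 30 min at room temperature reported cellular ATP as the cytotoxicity measure. Cells were the CHO reporter line with doxycycline-induced ROR-gamma expression, exposed to compound for 16 hr at 37 C.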

Chain of Voltage-gated inwardly rectifying potassium channel KCNH2 (Homo sapiens) (Q12809 whole entry, looked up): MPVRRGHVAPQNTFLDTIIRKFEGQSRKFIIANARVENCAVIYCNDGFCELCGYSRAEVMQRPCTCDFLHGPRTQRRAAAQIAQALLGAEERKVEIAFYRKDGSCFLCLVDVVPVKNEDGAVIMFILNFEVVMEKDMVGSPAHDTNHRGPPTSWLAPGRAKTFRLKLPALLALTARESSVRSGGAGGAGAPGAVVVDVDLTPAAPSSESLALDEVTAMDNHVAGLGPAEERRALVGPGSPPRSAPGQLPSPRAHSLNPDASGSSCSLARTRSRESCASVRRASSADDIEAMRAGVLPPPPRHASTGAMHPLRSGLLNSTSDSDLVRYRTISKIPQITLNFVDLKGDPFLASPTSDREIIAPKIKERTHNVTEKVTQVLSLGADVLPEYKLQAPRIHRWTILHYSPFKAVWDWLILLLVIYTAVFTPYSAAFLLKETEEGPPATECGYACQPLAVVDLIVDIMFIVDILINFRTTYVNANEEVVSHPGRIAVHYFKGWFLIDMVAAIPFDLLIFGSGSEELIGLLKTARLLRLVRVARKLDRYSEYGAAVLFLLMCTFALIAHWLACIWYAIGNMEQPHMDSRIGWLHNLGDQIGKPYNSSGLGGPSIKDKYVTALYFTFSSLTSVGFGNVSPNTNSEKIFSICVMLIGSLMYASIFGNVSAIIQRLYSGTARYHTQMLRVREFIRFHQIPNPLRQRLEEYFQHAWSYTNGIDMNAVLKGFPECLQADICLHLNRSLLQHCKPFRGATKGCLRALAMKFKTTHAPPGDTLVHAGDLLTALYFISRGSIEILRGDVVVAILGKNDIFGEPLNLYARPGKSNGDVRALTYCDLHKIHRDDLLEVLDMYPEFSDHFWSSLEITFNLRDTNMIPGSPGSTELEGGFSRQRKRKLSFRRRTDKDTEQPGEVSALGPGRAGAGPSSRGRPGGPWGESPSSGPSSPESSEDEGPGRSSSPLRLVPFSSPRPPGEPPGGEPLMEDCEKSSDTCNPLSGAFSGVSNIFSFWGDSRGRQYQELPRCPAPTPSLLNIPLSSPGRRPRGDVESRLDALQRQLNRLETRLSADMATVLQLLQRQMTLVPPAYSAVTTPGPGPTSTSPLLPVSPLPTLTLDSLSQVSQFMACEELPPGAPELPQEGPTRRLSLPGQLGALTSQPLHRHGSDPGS
Chain of Nuclear receptor ROR-gamma (Homo sapiens) (P51449 whole entry, looked up): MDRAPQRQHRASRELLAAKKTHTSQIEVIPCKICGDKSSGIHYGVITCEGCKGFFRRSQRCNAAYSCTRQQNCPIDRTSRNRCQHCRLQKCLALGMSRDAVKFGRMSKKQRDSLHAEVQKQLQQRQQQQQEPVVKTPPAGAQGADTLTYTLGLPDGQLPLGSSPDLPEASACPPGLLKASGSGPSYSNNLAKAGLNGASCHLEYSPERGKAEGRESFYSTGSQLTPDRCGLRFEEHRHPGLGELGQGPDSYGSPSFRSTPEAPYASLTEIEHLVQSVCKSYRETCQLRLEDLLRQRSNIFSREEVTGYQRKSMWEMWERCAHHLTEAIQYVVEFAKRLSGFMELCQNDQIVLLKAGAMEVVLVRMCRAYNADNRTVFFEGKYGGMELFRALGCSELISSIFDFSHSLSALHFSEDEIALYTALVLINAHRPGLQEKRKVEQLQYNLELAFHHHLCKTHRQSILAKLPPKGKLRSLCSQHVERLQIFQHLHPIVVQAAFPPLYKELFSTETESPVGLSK
Chain of Tumor necrosis factor (Homo sapiens) (P01375 whole entry, looked up): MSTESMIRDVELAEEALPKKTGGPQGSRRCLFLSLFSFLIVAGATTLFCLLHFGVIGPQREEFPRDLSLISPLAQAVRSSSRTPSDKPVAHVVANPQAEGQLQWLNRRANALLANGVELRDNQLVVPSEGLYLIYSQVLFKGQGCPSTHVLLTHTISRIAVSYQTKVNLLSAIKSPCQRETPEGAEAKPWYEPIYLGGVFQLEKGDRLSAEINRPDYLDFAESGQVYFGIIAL

For the compound `CC/C=C/C#N`, the max response in [1] is -6.67%; in test [4] it was -0.89%; in [5] it was 10.5% (inactive); in test [15], 9.19% (inactive); in test [17] it was 1.63% (inactive). In addition, the outcome in test [2], in test [3] and in [16] was inactive. The activity change % (negative = inhibition) in test [6] is 3.84% (inactive). The Potency entry in [7], in test [8], in test [11], in test [12] and in test [13] was “inactive” throughout. In addition, the results for the activation in [9], in test [10] and in test [14] were -0.654% (inactive), -2.54% (inactive) and -1.16% (inactive), respectively.

As for `CCC(C)O` (configuration not stated), the max response in [1] is -20.4%; in [4], 2.22%; in test [5], 4.59% (inactive); in [15], 0.282% (inactive); in test [17], -9.02% (inactive). In addition, the compound was classed as inactive in test [2] and in [3]. Besides, the activity change % (negative = inhibition) in test [6] is -7.82% (inactive). Also, the Potency result in test [7], in test [8], in test [11], in [13], in test [18] and in [19] was “inactive” in each case. The activation in test [9] was -1.8% (inactive).

Consider `N#CCc1ccccc1[N+](=O)[O-]`, for which the max response in [1] is -1.87%; in test [4], 20.6%; in test [5] it was -6.12% (inactive); in test [15] it was -3.4% (inactive). Further, the compound was called inactive in test [2], in test [3] and in [16]. Also, the activity change % (negative = inhibition) in test [6] was -13.4% (inactive). For the same compound, the Potency result in test [7], in [11], in [12], in [13], in [19] and in test [20] was “inactive” throughout. Moreover, the Potency in test [8] is 42.2 µM (active). The values for the activation in [9], in test [10] and in test [14] were -2.66% (inactive), -0.713% (inactive) and 4.16% (inactive), respectively.

`CC(C)=CCC/C(C)=C/C=O`: the max response was 15.9% and -0.251% in [1]; 6.99% and -4.75% in test [4]; 4.52% (inactive) and -4.94% (inactive) in test [5]; -4.87% (inactive) and -0.301% (inactive) in [15]. Moreover, the call in test [2] and in test [3] was inactive. In addition, the activity change % (negative = inhibition) in test [6] is -16.2% (inactive). For the same compound, the Potency entry in [7], in [8], in test [11], in test [13], in [18] and in test [19] was “inactive” in each case. For the same compound, in [20], the Potency result was “inactive”. Further, the activation in [9] is -0.8% (inactive) and -0.838% (inactive); in test [14], 1.06% (inactive) and -1.3% (inactive).

On to `CCC(O)C(C)(C)C` (configuration not stated), for which the max response in [1] is -3.08%; in test [4], -1.12%; in test [5], -2.9% (inactive); in test [15], -0.805% (inactive). The result in test [2], in [3] and in [16] was inactive. In test [6], the activity change % (negative = inhibition) was 9.28% (inactive). Further, the Potency entry in test [7], in test [8], in test [11], in [12], in test [13] and in test [19] was “inactive” throughout. Moreover, the Potency result in [20] is “inactive”. Also, the activation in [9] was -0.0168% (inactive); in test [10], -0.45% (inactive); in test [14], 0.48% (inactive).

Consider `CC(C)=CCl`, for which the max response in [1] was 6.48%; in [4], -7.86%; in [5], 7.55% (inactive); in test [15], 0.634% (inactive). Further, the call in test [2], in test [3] and in [16] was inactive. For the same compound, in test [6], the activity change % (negative = inhibition) was -1.53% (inactive). Moreover, the Potency entry in [7], in test [8], in test [12], in test [13], in test [18] and in test [19] was “inactive” in each case. In addition, the Potency result in [20] is “inactive”. The results for the activation in [9] and in test [10] were -2.89% (inactive) and 0.211% (inactive), respectively.

Take `O=C1CCC(=O)O1`: the max response in test [1] was 8.02%; in test [4] it was -8.25%; in test [5], -2.46% (inactive); in test [15] it was 3.38% (inactive); in test [17] it was -3.63% (inactive). Also, the result in test [2] and in test [3] was inactive. For the same compound, the activity change % (negative = inhibition) in test [6] was -21.6% (inactive). Besides, the Potency result in test [7], in [8], in [12], in test [13], in [19] and in test [20] was “inactive” in each case. Besides, the activation in test [9] is 0.572% (inactive); in test [14], -1.39% (inactive).
